HIV Env fusion – inhibitors of HIV Env-mediated cell fusion | HeLa-JRFL Env/CEM21 cell fusion, luciferase | inhibition, % at 12.3 µM | actives 1.1% (n = 360,000);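 active = mean replicate inhibition score of at least 50 and every replicate individually at or above 50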;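 also: 0% = plate neutral controls and 100% = maraviroc near 300 nM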
Gli-Sufu antag – antagonists of Gli-Sufu signaling; inhibition, % at 5 µM; AID 588413; Sufu-KO-LIGHT fibroblasts, Gli luciferase reporter luminescence; actives 0.74% (n = 340,000);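 active = inhibition above about 55%, limit read from the data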;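 also: 0% = DMSO-treated cells and 100% = wells with medium but no cells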
COUP-TFII inh – blocks human COUP-TFII nuclear receptor; HEK293T NGFI-A luciferase reporter, luminescence; inhibition, % at 8.6 µM; actives 0.7% (n = 370,000);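 active = inhibition above a per-plate cutoff, mean inhibition of test wells between control levels plus 3 SD, cut at about 38% in these data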;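 also: cells cotransfected with COUP-TFII expression vector driving the NGFI-A reporter; 0% = median of COUP-TF2 test wells and 100% = reporter-only cells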
Target sequence (P24468 whole entry, looked up): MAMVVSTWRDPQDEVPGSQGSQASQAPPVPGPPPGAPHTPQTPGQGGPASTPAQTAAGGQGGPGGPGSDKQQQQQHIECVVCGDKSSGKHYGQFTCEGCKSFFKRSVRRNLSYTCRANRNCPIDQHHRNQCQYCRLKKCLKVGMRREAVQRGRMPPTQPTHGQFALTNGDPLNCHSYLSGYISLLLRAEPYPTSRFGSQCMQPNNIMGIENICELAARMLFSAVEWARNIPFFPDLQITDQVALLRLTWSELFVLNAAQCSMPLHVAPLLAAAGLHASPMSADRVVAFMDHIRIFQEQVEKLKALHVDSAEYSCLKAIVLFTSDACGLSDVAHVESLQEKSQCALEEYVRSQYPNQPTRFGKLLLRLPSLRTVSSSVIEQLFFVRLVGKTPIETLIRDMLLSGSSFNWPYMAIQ
GalR3 antagonist – blocks the human galanin receptor 3; O60755; inhibition, % at 3 µM; AID 651719; actives 0.44% (n = 360,000); HEK293 GalR3-CNG cAMP membrane potential fluorescence; galR3 body fused to GalR1 C-terminus;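 active = inhibition above the screen-wide average plus 3 SD, cut at about 13% in these data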;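 also: forskolin and galanin both at EC90 stimulate the cells; cAMP rise reported by CNG channel membrane potential dye signal; 0% = forskolin plus galanin with DMSO and 100% = forskolin alone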
Target sequence (O60755 1-299 limits assumed): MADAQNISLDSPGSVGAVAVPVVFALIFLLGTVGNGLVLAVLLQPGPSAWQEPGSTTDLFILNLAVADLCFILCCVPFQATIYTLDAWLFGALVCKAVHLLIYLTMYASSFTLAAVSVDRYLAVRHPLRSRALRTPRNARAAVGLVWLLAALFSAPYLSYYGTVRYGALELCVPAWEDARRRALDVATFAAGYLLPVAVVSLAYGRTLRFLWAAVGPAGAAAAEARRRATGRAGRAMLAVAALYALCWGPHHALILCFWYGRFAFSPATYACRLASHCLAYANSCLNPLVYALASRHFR
aDG glyco act – alpha-DG glycosylation activation | activation, % at 10 µM | Pro5-aDG cells, alpha-DG glycosylation AlphaScreen (IIH6); 0% Pro5, 100% B10-LARGE cell signal | actives 0.22% (n = 360,000) | AID 624168;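 active = activation of at least 8% versus controls, or a plate z-score of at least 8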;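 also: Pro5 are CHO cells carrying HIG-tagged alpha-DG that lacks glycosylation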
* hit, by the source's call; · = no result given; [ ] = dose if it differs, or a comment. Shown are actives, neighbours in structure and some others; about 2.1% of the full set was active somewhere.

SMILES	HIV Env fusion	Gli-Sufu antag	COUP-TFII inh	GalR3 antagonist	aDG glyco act
C[C@H](O)C#Cc1ccc2c(c1)O[C@H](CN(C)C(=O)c1ccccc1)[C@@H](C)CN([C@H](C)CO)S2(=O)=O	-13.2[16.7 µM]	·	·	·	·
C[C@@H]1CCCCO[C@@H](CN(C)S(=O)(=O)c2ccc(F)cc2)[C@H](C)CN([C@H](C)CO)C(=O)c2cc(NC(=O)Nc3ccc(C(F)(F)F)cc3)ccc2O1	67.7*[16.7 µM]	·	·	·	·
CC(C)Oc1cc(NC(=O)CSCC(=O)Nc2cccc(C(F)(F)F)c2)c(Cl)cc1Cl	61.8*	-0.9	0.0	-2.7	-0.1
C[C@@H]1CCCCO[C@@H](CN(C)C(=O)Nc2ccc(F)cc2)[C@@H](C)CN([C@@H](C)CO)C(=O)c2cc(NC(=O)CCC(F)(F)F)ccc2O1	-29.6[16.7 µM]	·	·	·	·
CC(=O)CC(=O)N1C(=O)N(C)[C@@]2(C)Oc3ccccc3[C@@H]1[C@H]2COC(=O)c1ccc([N+](=O)[O-])cc1	8.8[16.7 µM]	·	·	·	·
COc1ccc(CCN2C(=S)NC3CC2(C)Oc2ccc([N+](=O)[O-])cc23)cc1OC (stereo not given)	58.6*	44.5	15.5	-3.9	1.9
C[C@@H]1CCCCO[C@@H](CN(C)C(=O)c2ccncc2)[C@H](C)CN([C@H](C)CO)C(=O)c2cc(NC(=O)c3ccncc3)ccc2O1	20.4[16.7 µM]	·	·	·	·
C#CCn1c(=O)c2c(ncn2C)n(C)c1=O	71.7*	-2.3	-4.0	·	-0.1
CCC(=O)N(C1=C(NC(C)C)C(=O)c2ccccc2C1=O)C(C)C	28.2	8.2	3.4	0.0	0.9
CN(N=Nc1nc[nH]c1C(N)=O)C1CCCCC1	56.5*	·	-12.8	-8.4	-0.2
COc1ccc(NC(=O)Nc2ccc3c(c2)C(=O)N([C@H](C)CO)C[C@H](C)[C@@H](CN(C)S(=O)(=O)c2ccc(Cl)cc2)O3)cc1	-23.3[16.7 µM]	·	·	·	·
COc1ccc(C(=O)/C(C#N)=N/Nc2ccc([N+](=O)[O-])cc2)cc1	14.6	68.9*	-13.5	-1.2	-0.2
CCCC(=O)Nc1ccc2c(c1)OC[C@@H](C)N(C(=O)CN(C)C)C[C@H](C)[C@H](OC)CN(C)C2=O	-5.2[16.7 µM]	·	·	·	·
CC(C)CN=CC1=C(O)c2ccccc2C1=O	-44.3	-16.8	-42.5	-2.2	0.1
C/C(=N\NC(=O)c1cc(C)nc2ccccc12)c1ccccn1	61.2*	89.9*	-25.4	-6.0	-0.3
CCCCCCCn1c(NC(=O)CC)nc2ccccc21	72.2*	-4.6	14.6	-6.6	0.7
CCOc1ccc(C(=O)Nc2cccc(C)n2)cc1	·	-78.3	-17.2	-4.0	-0.1
C#CCN(C[C@H]1[C@H](OC(=O)Nc2cccs2)[C@H](OC(=O)Nc2cccs2)CN(C(=O)OC(C)C)N1C(=O)OC(C)C)S(=O)(=O)c1ccc(C)cc1	116.7*	·	6.6	-3.9	·
Cc1[nH]c(=O)[nH]c(=O)c1CSc1nnc([C@@H](NC(=O)OC(C)(C)C)C(C)C)o1	·	6.7	9.1	1.8	-0.1
CCOc1ccc(C(O)(CCC(C)C)C(CN2CCOCC2)c2ccccc2)cc1 (stereo not given)	72.2*	-11.3	16.2	-9.2	0.2
CC[C@@]12C(=O)N(c3ccccc3)C(=O)N1[C@H](c1cccc(C)c1)[C@@H]1C(=O)N(Cc3ccccc3)C(=O)[C@@H]12	88.4*	-12.4	14.4	-5.8	0.1
COc1cccc(NC(=O)C2CCC(CNS(=O)(=O)c3ccc4c(c3)CC(C)N4C(C)=O)CC2)c1 (stereo not given)	-7.8	-12.8	-22.3	-8.2	0.5
COCC(=O)N(C)C[C@@H]1Oc2ncc(-c3ccccc3C)cc2C(=O)N([C@@H](C)CO)C[C@H]1C	-13.3[16.7 µM]	·	·	·	·
C[C@@H]1CN([C@@H](C)CO)C(=O)c2cc(NS(=O)(=O)c3ccccc3)ccc2O[C@@H](C)CCCCO[C@H]1CN(C)S(=O)(=O)c1cn(C)cn1	-46.4[16.7 µM]	·	·	·	·
COc1ccc2c3c([nH]c2c1)[C@H](CO)N(C(=O)Nc1cccc(F)c1)CC31CN(S(=O)(=O)c2cccc(C)c2)C1	75.2*[16.7 µM]	·	·	·	·
SMILES	HIV Env fusion	Gli-Sufu antag	COUP-TFII inh	GalR3 antagonist	aDG glyco act
C[C@@H]1CN([C@H](C)CO)C(=O)c2cc(NC(=O)Nc3ccc(C(F)(F)F)cc3)ccc2O[C@@H](C)CCCCO[C@@H]1CN(C)S(=O)(=O)c1ccc(F)cc1	1.0[16.7 µM]	·	·	·	·
O=C(C1=C(c2ccccc2)C(=O)c2ccccc2C1=O)c1ccccc1	155.2*	14.7	17.2	-10.7	-1.0
O=C(c1cc(-c2ccccc2)nc2ccccc12)N1CCOCC1	·	4.3	-3.5	0.6	-0.1
CCCCCN(C(=O)CCc1cn(CCCCC)c2ccccc12)c1ccc(Oc2cccnc2)cc1	57.9*	·	5.3	-9.9	·
CO[C@@H]1CN(C)C(=O)c2ccc(NS(C)(=O)=O)cc2OC[C@@H](C)N(C(=O)C2CCCCC2)C[C@H]1C	65.9*[16.7 µM]	·	·	·	·
CCNC1=C(Cl)C(=O)c2ccccc2C1=O	·	-8.6	-9.6	-0.1	11.6*
COc1cccc(-c2ncc3ccccc3c2COC(=O)N(C)C)c1	61.3*	10.6	5.2	-7.6	0.0
Cc1nc(SCC(=O)Nc2ccc(S(=O)(=O)N3CCOCC3)cc2)c2c(C)c(C)sc2n1	64.1*	10.8	6.4	-5.7	-0.5
CC(C)c1nnc(NC(=O)c2cccc(-n3cnnn3)c2)s1	·	-2.2	-7.4	-3.4	0.0
CCn1c2ccccc2c2cc(Nc3cc(C)nc4ncnn34)ccc21	-64.1	62.2*	-98.3	6.3	0.1
O=C(N[C@@H]1CC[C@@H](CCNS(=O)(=O)Cc2ccccc2)O[C@@H]1CO)c1cnccn1	1.4[16.7 µM]	·	·	·	·
Cc1ccc(N2C(=O)CC(c3ccsc3)C3=C2CC(C)(C)CC3=O)cc1 (stereo not given)	107.5*	9.7	4.7	-3.8	0.2
Cc1ccc(S(=O)(=O)N(C)C[C@@H]2Oc3ccc(NS(=O)(=O)c4c(C)noc4C)cc3C(=O)N([C@@H](C)CO)C[C@@H]2C)cc1	13.8[16.7 µM]	·	·	·	·
CN1C(=O)c2cc(NS(C)(=O)=O)ccc2OC[C@H]2O[C@@H](CC(=O)NC3CCCCC3)CC[C@H]21	-6.6[16.7 µM]	·	·	·	·
Cc1onc(-c2c(F)cccc2Cl)c1C(=O)OCC(=O)NC(c1ccccc1)c1ccccc1	93.5*	2.9	2.3	-4.8	0.2
O=C1[C@H](Cc2ccccc2)NCC=CC[C@H](c2ccc(Cl)cc2)N1Cc1ccc(Cl)cc1	110.3*	10.8	-1.8	-8.8	0.7

Compound activity deposited in PubChem by several laboratories.
